# PubChem BioAssay (EPA / NIEHS)
# Inconclusive results are not listed. Calls of active or inactive are those of the source. Rule for the calls, unless noted: active = hit-call score of the fitted dose curve at least 0.9, where 1 is the maximum; inconclusive = response in the unintended direction; inactive = score below 0.9.
# How the values were obtained:
# [1] = target: Retinoic acid receptor RXR-alpha (Homo sapiens) (UniProt P19793); test: ATG_RXRa_TRANS: Attagene TRANS-FACTORIAL HepG2 Assay for human Retinoid X Receptor alpha (RXRa) (AID 2283012)
# Chain of Retinoic acid receptor RXR-alpha (Homo sapiens) (P19793 whole entry, looked up, the tested form may be a part): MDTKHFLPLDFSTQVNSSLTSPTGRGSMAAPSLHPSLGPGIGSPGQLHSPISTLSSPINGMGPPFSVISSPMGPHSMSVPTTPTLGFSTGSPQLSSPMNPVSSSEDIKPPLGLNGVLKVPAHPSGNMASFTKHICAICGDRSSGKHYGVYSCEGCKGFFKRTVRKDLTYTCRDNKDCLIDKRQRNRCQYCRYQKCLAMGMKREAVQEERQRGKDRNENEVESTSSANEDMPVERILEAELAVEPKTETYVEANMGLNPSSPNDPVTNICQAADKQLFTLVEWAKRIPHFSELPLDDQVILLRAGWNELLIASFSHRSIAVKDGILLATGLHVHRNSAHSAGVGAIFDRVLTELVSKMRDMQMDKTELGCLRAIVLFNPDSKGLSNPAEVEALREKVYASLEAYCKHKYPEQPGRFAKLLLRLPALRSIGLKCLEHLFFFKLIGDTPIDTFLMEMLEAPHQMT
# How it was run: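 HepG2 cells transiently transfected with multiplexed GAL4-UAS reporter units and chimeric NR-GAL4 fusions, dosed 24 h. Reporter mRNA measured by RT-PCR, FAM labelling, HpaI digestion and capillary electrophoresis; gain-of-signal fitted relative to DMSO baseline.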
# [2] = target: human Retinoid X Receptor beta (RXRb), RXRB (gene 6257) (UniProt P28702); test: ATG_RXRb_TRANS: Attagene TRANS-FACTORIAL HepG2 Assay for human Retinoid X Receptor beta (RXRb) (AID 2283013)
# Chain of human Retinoid X Receptor beta (RXRb), RXRB (gene 6257) (P28702 whole entry, looked up, the tested form may be a part): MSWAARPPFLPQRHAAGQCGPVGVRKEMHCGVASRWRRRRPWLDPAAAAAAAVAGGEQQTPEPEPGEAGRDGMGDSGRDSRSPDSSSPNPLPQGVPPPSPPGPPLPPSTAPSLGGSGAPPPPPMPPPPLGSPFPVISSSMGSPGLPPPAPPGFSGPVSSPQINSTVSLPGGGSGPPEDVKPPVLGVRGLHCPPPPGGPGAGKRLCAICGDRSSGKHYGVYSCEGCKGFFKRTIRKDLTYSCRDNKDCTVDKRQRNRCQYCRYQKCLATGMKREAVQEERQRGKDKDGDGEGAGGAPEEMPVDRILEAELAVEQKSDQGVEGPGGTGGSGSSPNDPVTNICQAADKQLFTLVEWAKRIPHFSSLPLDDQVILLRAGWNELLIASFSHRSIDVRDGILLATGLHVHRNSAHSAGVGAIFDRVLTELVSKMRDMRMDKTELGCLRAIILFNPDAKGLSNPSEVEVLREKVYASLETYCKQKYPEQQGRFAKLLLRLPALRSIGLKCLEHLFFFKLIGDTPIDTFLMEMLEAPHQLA
# How it was run: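 HepG2 cells transiently transfected with multiplexed reporter units driven by GAL4-UAS and exogenous chimeric NR-Gal4 proteins; treated 24 h. Reporter mRNA measured by RT-PCR, 6-FAM labelling and capillary electrophoresis; gain-of-signal fitted versus DMSO baseline.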
# [3] = target: human Thyroid Receptor alpha (THRa1), THRA (gene 7067) (UniProt P10827); test: ATG_THRa1_TRANS: Attagene TRANS-FACTORIAL HepG2 Assay for human Thyroid Receptor alpha (THRa1) (AID 2283014)
# Chain of human Thyroid Receptor alpha (THRa1), THRA (gene 7067) (P10827 whole entry, looked up, the tested form may be a part): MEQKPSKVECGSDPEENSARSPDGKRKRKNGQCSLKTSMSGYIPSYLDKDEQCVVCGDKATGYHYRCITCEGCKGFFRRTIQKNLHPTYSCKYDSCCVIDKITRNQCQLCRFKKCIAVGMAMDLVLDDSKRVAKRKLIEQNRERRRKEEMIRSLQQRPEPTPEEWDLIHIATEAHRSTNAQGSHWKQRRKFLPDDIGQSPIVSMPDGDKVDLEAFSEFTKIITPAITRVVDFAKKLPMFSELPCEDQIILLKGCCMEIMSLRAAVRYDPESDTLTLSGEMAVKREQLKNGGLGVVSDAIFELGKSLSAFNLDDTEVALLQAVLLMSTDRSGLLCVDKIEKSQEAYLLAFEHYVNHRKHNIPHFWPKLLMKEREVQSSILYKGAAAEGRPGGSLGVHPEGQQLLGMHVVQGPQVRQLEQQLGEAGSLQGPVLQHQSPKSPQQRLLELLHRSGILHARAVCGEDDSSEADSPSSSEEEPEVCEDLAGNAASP
# How it was run: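 Reporter transcript induction, read by capillary electrophoresis of 6-FAM-labelled RT-PCR products, reflects activity of a transfected THRa1-Gal4 fusion in HepG2 liver cells. Cells were dosed for 24 h; activity was fitted in the positive direction against DMSO.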
# [4] = read-out: E-selectin (Homo sapiens) (UniProt P16581); test: BSK_3C_Eselectin: BioMAP Diversity Plus: 3C Assay for Eselectin Biomarker Activity (AID 2283015; active = hit-call score of the fitted dose curve at least 0.9, where 1 is the maximum; inactive = score below 0.9;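 for outcome: cell surface E-selectin protein quantified by ELISA 24 h after dosing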); conditions: primary human endothelial cells (HUVEC); actives raise or lower the signal
# How it was run: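 ELISA read-out of E-selectin on endothelial monolayers after 24 h chemical treatment. Human umbilical vein primary cells served as the system, with DMSO defining baseline activity for bidirectional fitting.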
# [5] = read-out: Interleukin-1 alpha (IL1a), IL1A (gene 3552); test: BSK_BE3C_IL1a: BioMAP Diversity Plus: BE3C Assay for Interleukin-1 alpha (IL1a) Biomarker Activity (AID 2283016; active = hit-call score of the fitted dose curve at least 0.9, where 1 is the maximum; inactive = score below 0.9); conditions: primary human bronchial epithelial cells; actives raise or lower the signal
# How it was run: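 Human primary bronchial epithelial cells (BE3C system) were dosed with compound and IL-1a measured by ELISA 24 h later. Activity was fitted bidirectionally against DMSO baseline; cytotoxicity was tracked in parallel cultures by SRB total-protein staining.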
# [6] = read-out: Monocyte Chemoattractant Protein-1 (MCP1), CCL2 (gene 6347); test: BSK_3C_MCP1: BioMAP Diversity Plus: 3C Assay for Monocyte Chemoattractant Protein-1 (MCP1) Biomarker Activity (AID 2283017; active = hit-call score of the fitted dose curve at least 0.9, where 1 is the maximum; inactive = score below 0.9); conditions: primary human endothelial cells (HUVEC); actives raise or lower the signal
# How it was run: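 ELISA read-out of MCP-1 from human umbilical vein endothelial cell cultures harvested 24 h post-dosing. Gain or loss of signal was fitted relative to DMSO.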
# [7] = read-out: Monocyte Chemoattractant Protein-1 (MCP1), CCL2 (gene 6347); test: BSK_4H_MCP1: BioMAP Diversity Plus: 4H Assay for Monocyte Chemoattractant Protein-1 (MCP1) Biomarker Activity (AID 2283018; active = hit-call score of the fitted dose curve at least 0.9, where 1 is the maximum; inactive = score below 0.9); conditions: primary human endothelial cells (HUVEC); actives raise or lower the signal
# How it was run: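 Human umbilical vein endothelial cells (4H system) dosed with chemical; MCP-1 measured by ELISA 24 h after dosing. Bidirectional curve fitting against DMSO negative control as baseline; parallel SRB total-protein staining tracks overt cytotoxicity.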
# [8] = read-out: Human Leukocyte Antigen - DR isotype (HLADR), HLA-DRA (gene 3122); test: BSK_3C_HLADR: BioMAP Diversity Plus: 3C Assay for Human Leukocyte Antigen - DR isotype (HLADR) Biomarker Activity (AID 2283019; active = hit-call score of the fitted dose curve at least 0.9, where 1 is the maximum; inactive = score below 0.9;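 for outcome: ELISA of cell-surface HLA-DR on HUVEC 24 h after dosing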); conditions: primary human endothelial cells (HUVEC); actives raise or lower the signal
# How it was run: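 ELISA readout of surface HLA-DR on human umbilical vein endothelium, taken 24 h after chemical treatment. Gain- and loss-of-signal were both fitted relative to DMSO.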
# [9] = read-out: Interleukin-8 (IL8), CXCL8 (gene 3576); test: BSK_3C_IL8: BioMAP Diversity Plus: 3C Assay for Interleukin-8 (IL8) Biomarker Activity (AID 2283020; active = hit-call score of the fitted dose curve at least 0.9, where 1 is the maximum; inactive = score below 0.9); conditions: primary human endothelial cells (HUVEC); actives raise or lower the signal
# How it was run: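 Primary human umbilical vein endothelial cells (3C system) were exposed to test chemical for 24 h, then IL-8 was quantified by ELISA. Responses were fitted bidirectionally against DMSO vehicle as baseline.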
# Chain of E-selectin (Homo sapiens) (P16581 whole entry, looked up): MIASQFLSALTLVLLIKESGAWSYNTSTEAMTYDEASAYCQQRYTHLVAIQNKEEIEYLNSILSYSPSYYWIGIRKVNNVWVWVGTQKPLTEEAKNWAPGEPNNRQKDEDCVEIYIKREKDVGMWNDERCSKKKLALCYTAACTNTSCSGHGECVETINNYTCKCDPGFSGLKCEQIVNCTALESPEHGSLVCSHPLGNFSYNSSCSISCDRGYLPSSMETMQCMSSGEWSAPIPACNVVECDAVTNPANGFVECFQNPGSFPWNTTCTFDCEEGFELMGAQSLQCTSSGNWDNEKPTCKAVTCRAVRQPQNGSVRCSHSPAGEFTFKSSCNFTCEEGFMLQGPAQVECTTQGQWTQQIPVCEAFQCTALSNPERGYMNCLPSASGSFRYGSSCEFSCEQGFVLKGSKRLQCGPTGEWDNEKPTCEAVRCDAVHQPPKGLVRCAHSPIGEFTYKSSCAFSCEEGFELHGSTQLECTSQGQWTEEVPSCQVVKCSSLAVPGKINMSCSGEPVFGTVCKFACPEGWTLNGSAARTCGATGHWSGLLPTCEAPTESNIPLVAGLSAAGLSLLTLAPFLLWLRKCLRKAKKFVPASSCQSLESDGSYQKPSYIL
compound,measurement,setting,value
Cc1ccc(C(=O)c2cc(O)c(O)c([N+](=O)[O-])c2)cc1,outcome,[1],inactive
same,outcome,[2],inactive
same,outcome,[3],inactive
CCOc1ccccc1OCC,outcome,[1],inactive
same,outcome,[2],inactive
same,outcome,[3],inactive
CC(=O)/C=C/C1=C(C)CCCC1(C)C,outcome,[1],inactive
same,AC50,[2],80 µM (active)
same,outcome,[3],inactive
same,outcome,[4],inactive
same,outcome,[5],inactive
same,outcome,[6],inactive
same,outcome,[7],inactive
same,outcome,[8],inactive
same,outcome,[9],inactive
CCCc1ccccc1O,outcome,[1],inactive
same,AC50,[2],65.7 µM (active)
same,outcome,[3],inactive
CC(C)[C@H]1CC[C@@H](C)CC1=O,outcome,[1],inactive
same,outcome,[2],inactive
COc1nc(C)nc(N)n1,outcome,[1],inactive
same,outcome,[2],inactive
same,outcome,[3],inactive
NC(=O)NC1NC(=O)NC1=O (configuration not stated),outcome,[1],inactive
same,outcome,[2],inactive
same,outcome,[3],inactive
c1ccc2[nH]ccc2c1,outcome,[1],inactive
same,outcome,[2],inactive
same,outcome,[3],inactive
CN(C)C(=N)N=C(N)N,outcome,[1],inactive
same,outcome,[3],inactive
C=C(C)C(=O)OCc1ccccc1,outcome,[1],inactive
same,outcome,[2],inactive
same,outcome,[3],inactive
Nc1nc2ccc([N+](=O)[O-])cc2s1,outcome,[1],inactive
same,outcome,[2],inactive
same,outcome,[3],inactive
COC(=O)c1ccc(C)cc1,outcome,[1],inactive
same,AC50,[2],14.3 µM (active)
same,outcome,[3],inactive
same,outcome,[4],inactive
same,outcome,[5],inactive
same,outcome,[6],inactive
same,outcome,[7],inactive
same,outcome,[8],inactive
same,outcome,[9],inactive
COc1ccc(Nc2ccccc2)c(C)c1,outcome,[1],inactive
same,AC50,[2],33.1 µM (active)
same,outcome,[3],inactive
Cc1cc(C2(c3cc(C)c(O)cc3C)OS(=O)(=O)c3ccccc32)c(C)cc1O,outcome,[1],inactive
same,outcome,[2],inactive
same,outcome,[4],inactive
same,outcome,[5],inactive
same,outcome,[6],inactive
same,outcome,[7],inactive
same,outcome,[8],inactive
same,outcome,[9],inactive
CC(C)(C)NC(N)=O,outcome,[1],inactive
same,outcome,[2],inactive
same,outcome,[3],inactive
BrC1CCC(Br)C(Br)CCC(Br)C(Br)CCC1Br (configuration not stated),outcome,[1],inactive
same,AC50,[2],8.67 µM (active)
same,outcome,[3],inactive
same,outcome,[4],inactive
same,outcome,[5],inactive
same,AC50,[6],4.64 µM (active)
same,AC50,[7],1.58 µM (active)
same,AC50,[8],3.33 µM (active)
same,AC50,[9],4.7 µM (active)
CCCCO,outcome,[1],inactive
same,outcome,[3],inactive
CCCOCC(C)O (configuration not stated),outcome,[1],inactive
same,outcome,[2],inactive
same,outcome,[3],inactive
CC(C)=CCC[C@H](C)CC=O,outcome,[1],inactive
same,outcome,[2],inactive
same,outcome,[3],inactive
C=CCOc1nc(OCC=C)nc(OCC=C)n1,outcome,[1],inactive
same,AC50,[2],81 µM (active)
same,outcome,[3],inactive
CCC(=O)/C=C/C1C(C)=CCCC1(C)C (configuration not stated),outcome,[1],inactive
same,AC50,[2],34.7 µM (active)
O=C(O)c1snc(Cl)c1Cl,outcome,[1],inactive
same,outcome,[2],inactive
CO[Si](CCCn1c(=O)n(CCC[Si](OC)(OC)OC)c(=O)n(CCC[Si](OC)(OC)OC)c1=O)(OC)OC,outcome,[1],inactive
same,outcome,[3],inactive
CN(CCOc1ccc(CC2SC(=O)NC2=O)cc1)c1ccccn1 (configuration not stated),outcome,[1],inactive
same,outcome,[2],inactive
same,outcome,[3],inactive
same,AC50,[4],3.97 µM (active)
same,AC50,[5],3.97 µM (active)
same,AC50,[6],0.113 µM (active)
same,AC50,[7],3.97 µM (active)
same,AC50,[8],9.42 µM (active)
same,outcome,[9],inactive
CC(=O)c1c(C)cc(C(C)(C)C)cc1C,outcome,[1],inactive
same,outcome,[3],inactive
O=C(COc1ccc(Cl)cc1)N1CCN(Cc2ccc3c(c2)OCO3)CC1,outcome,[2],inactive
same,outcome,[3],inactive
C=CC(C)(C)O,outcome,[2],inactive
CC(C)Oc1ccccc1O,outcome,[1],inactive
same,outcome,[4],inactive
same,outcome,[5],inactive
same,outcome,[6],inactive
same,outcome,[7],inactive
same,outcome,[8],inactive
same,outcome,[9],inactive
